PLK1 PBD inh = PLK1 (human) polo-box domain binding inhibition; P53350; Plk1 PBD binding of FITC phosphopeptide, fluorescence polarization; Potency, µM, without a hit: max response, negative = inhibition, most hits filed as inhibitors; hit rate 2.8% among 360,000; AID 720504; note: series mostly up to about 57 µM; % is set by controls: 0 for no effect and ±100 for the full control effect; nearly all actives have a fitted effect of over 65% in size
JMJD2A Tudor = inhibitors of human JMJD2A Tudor domain; AlphaScreen JMJD2A-Tudor / H3K4me3 peptide binding; hit rate 4.4% among 390,000; AID 504339; Potency, µM (series often up to 114 µM), for inactives: at the top dose activity change, negative = inhibition, hits mostly inhibitors; O75164; note: % is set by controls: 0 for no effect and ±100 for the full control effect; nearly all actives have a fitted effect of over 50% in size
HP1b binding inh = blocks HP1-beta chromodomain binding to methylated histone tails; P83916; AlphaScreen HP1-beta / biotin-H3K9me3 peptide binding; Potency, µM (series often up to 114 µM), without a hit: at the highest dose activity change, negative = inhibition, hits mostly inhibitors; hit rate 0.56% among 390,000; AID 540317; note: nearly all actives have a fitted effect of over 70% in size
Target sequence (P83916 whole entry, looked up): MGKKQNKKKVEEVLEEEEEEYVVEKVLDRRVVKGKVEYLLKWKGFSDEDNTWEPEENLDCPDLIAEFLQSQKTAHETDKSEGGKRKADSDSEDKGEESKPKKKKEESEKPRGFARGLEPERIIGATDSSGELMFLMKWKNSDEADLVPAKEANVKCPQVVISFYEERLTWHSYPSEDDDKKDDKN
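Compound inhibition of the preformed complex between 50 nM HP1-beta and 50 nM biotinylated H3K9me3 peptide was read by AlphaScreen. Buffer was PBS pH 7.4 with 0.01% Tween-20. Incubations ran 30 min at room temperature, with 10 ug/mL donor/acceptor beads.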
Sfp inh = blocks B. subtilis Sfp PPTase activity; Q9F4F7; Biochemical Sfp PPTase activity, qHTS; Potency, µM, for inactives: largest response in the series, negative = inhibition, hits mostly inhibitors; hit rate 3.5% among 310,000;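 note: the enzyme is Sfp with the accession as filed and its product quenches rhodamine fluorescence; 0% = enzyme reaction without inhibitor and -100% = no enzyme wells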
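With Hepes-Na pH 7.6 buffer containing 10 mM MgCl2, Sfp (15 nM) modified BHQ-2-YbbR (12.5 uM) using rhodamine-CoA (5 uM). Two reads 30 minutes apart at 525/598 nm yielded each well's rate.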
G9a block = inhibitors of human histone lysine methyltransferase G9a. Potency, µM (series often up to 102 µM), for inactives: at the top dose activity, negative = inhibition, most hits filed as inhibitors. G9a H3K9 monomethylation, AlphaScreen, 2 h. Q96KQ7. hit rate 8.8% among 350,000; note: % is set by controls: 0 for no effect and ±100 for the full control effect; nearly all actives have a fitted effect of over 75% in size
Target sequence (Q96KQ7 913-1193 limits assumed): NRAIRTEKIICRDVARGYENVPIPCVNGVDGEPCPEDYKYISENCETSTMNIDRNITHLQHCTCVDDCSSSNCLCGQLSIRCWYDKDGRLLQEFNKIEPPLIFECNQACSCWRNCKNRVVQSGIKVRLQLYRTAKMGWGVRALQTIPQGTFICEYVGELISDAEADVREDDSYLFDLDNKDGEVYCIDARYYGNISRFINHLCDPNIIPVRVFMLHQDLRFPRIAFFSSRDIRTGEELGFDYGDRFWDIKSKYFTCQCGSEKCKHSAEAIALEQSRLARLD
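Quantitative HTS format: methyltransferase activity on a biotin-tagged H3K9 peptide is measured by AlphaScreen, using a rabbit anti-monomethyl-H3K9 antibody with streptavidin donor and anti-IgG acceptor beads. Final levels are 20 nM enzyme, 500 nM peptide, 20 uM SAM; 2 h RT.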
BAZ2B inh = inhibitors of human BAZ2B bromodomain. hit rate 4.4% among 360,000. AlphaScreen BAZ2B-H3K14Ac peptide displacement. Potency, µM (series often up to 114 µM), for the others: at the highest dose activity change, negative = inhibition, usual class: inhibitors; note: % is set by controls: 0 for no effect and ±100 for the full control effect; nearly all actives have a fitted effect of over 60% in size
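In this displacement format the biotinylated H3(5-23) peptide acetylated at Lys14 serves as ligand at 50 nM, with BAZ2B at 50 nM in PBS pH 7.4 containing 0.01% Tween-20. Donor and acceptor beads are 10 ug/mL final.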
The depositor's hits bear a star; ! = not active in a repeat; [ ] = remark or other dose. Hits are enriched below; roughly 12% of the tested compounds scored in any of these assays. Calls come from the whole dose curve; as a rule, active = well fitted curve in the direction sought with a large enough effect; inconclusive = small, poorly fitted or top-dose-only effect, or another doubt; inactive = no such curve, though single readings can be large; an effect the other way counts as inactive or inconclusive. Potency is the fitted concentration of half-maximal effect.

What do the screens show for `C[C@H](NC(=O)[C@@H](N)Cc1ccc(O)cc1)C(=O)NCC(=O)N(C)[C@@H](Cc1ccccc1)C(=O)N[C@H](CO)CCS(C)=O` (some centres not stated)?
Sfp inh: -2%; G9a block: 21%[59 µM]

Results for CC(=O)Nc1ccc(CC(=O)N2CCN(Cc3ccccc3)CC2)cc1 ?
PLK1 PBD inh: -9%; JMJD2A Tudor: -9%; HP1b binding inh: 5%; Sfp inh: 2%; G9a block: -2%; BAZ2B inh: -6%

How did O=C(Nc1ccc2oc(-c3cccnc3)nc2c1)c1ccc(-c2cccc(Cl)c2)o1 do in these assays?
JMJD2A Tudor: 79µM*; HP1b binding inh: inconclusive; G9a block: inconclusive; BAZ2B inh: 56µM*

What do the screens show for `C(#CCN1CCOCC1)COCC#Cc1ccccc1`?
PLK1 PBD inh: -1%; JMJD2A Tudor: inconclusive; HP1b binding inh: 37%; Sfp inh: 15%; G9a block: inconclusive; BAZ2B inh: inconclusive

How did O=S1(=O)N(CCN2CC=C(c3c[nH]c4cc(F)ccc34)CC2)c2cccc3c2N1CCC3 do in these assays?
PLK1 PBD inh: 2%; JMJD2A Tudor: inconclusive; HP1b binding inh: -17%; G9a block: 30µM*!; BAZ2B inh: inconclusive

How did Cc1cc(/C=C2\C(=O)NC(=S)N(C)C2=O)c(C)n1C1CCCCC1 do in these assays?
PLK1 PBD inh: 6%; JMJD2A Tudor: -15%; HP1b binding inh: 21%; Sfp inh: inconclusive; G9a block: inconclusive; BAZ2B inh: -21%

Results for OC(CNC1CCCCCCC1)c1ccccc1 (configuration not stated) ?
Sfp inh: -11%; G9a block: 14µM*; BAZ2B inh: inconclusive

Results for CN1C(=O)[C@@H](NC(=O)c2cc3ccccc3[nH]2)N=C(c2ccccc2)c2ccccc21 ?
Sfp inh: 11%; G9a block: 5%[59 µM]

How did CCCCCCCCCCCC[N+](C)(C)CCOc1ccccc1 do in these assays?
Sfp inh: 50µM*; G9a block: 2%[59 µM]

What do the screens show for `CN1CCN(c2ccc(N)c(N3CCN(C)CC3)c2)CC1`?
PLK1 PBD inh: -2%; JMJD2A Tudor: -30%; HP1b binding inh: -8%; Sfp inh: -13%; G9a block: inconclusive; BAZ2B inh: inconclusive

What do the screens show for `O=C(Cc1ccccc1)N1CCN(Cc2c[nH]c3ccccc23)CC1`?
PLK1 PBD inh: -5%; JMJD2A Tudor: -11%; HP1b binding inh: 34%; Sfp inh: 0%; G9a block: -12%; BAZ2B inh: 1%

How did CC[N+](C)(CC)CCCCOc1ccc2c(c1)C(=O)c1cc(OCCCC[N+](C)(CC)CC)ccc1-2 do in these assays?
PLK1 PBD inh: 11µM*; JMJD2A Tudor: 22µM*; HP1b binding inh: inconclusive; Sfp inh: 14µM*; G9a block: 32µM*; BAZ2B inh: inconclusive

Results for O=C(C1CCCN(S(=O)(=O)c2cccc3nsnc23)C1)N1CCN(c2cccc(Cl)c2)CC1 (configuration not stated) ?
JMJD2A Tudor: inconclusive; HP1b binding inh: 5%; G9a block: inconclusive

Results for CCn1c(SCC(=O)NCc2ccccc2)nnc1C(CO)NC(=O)c1ccccc1 (configuration not stated) ?
PLK1 PBD inh: -7%; JMJD2A Tudor: -7%; HP1b binding inh: 6%; Sfp inh: 16%; G9a block: 32µM*; BAZ2B inh: -17%

Results for CNC(C)Cc1ccc(OC)cc1 (configuration not stated) ?
Sfp inh: -6%

Screening data deposited in PubChem by National Center for Advancing Translational Sciences (NCATS).
